From the supplement of paper PMC4894684
Where a name gives a salt, the structure may show the parent alone. ± gives the standard deviation of the averaged measurements.

The compounds below were run on Toxoplasma gondii RH (in HFF) (assay: parasite growth relative to the screen mean (all compounds = 100%); higher = less inhibition of parasite growth). Conditions: 5 µM; 72 h; oxygen 21 %.
In short: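 Confluent human foreskin fibroblasts in 96-well plates received library compounds by pin transfer at 5 µM final, taken from 10 mM DMSO stocks. Within 2 h the cells were infected with RH β-Gal–GFP Toxoplasma at MOI 1:5 and cultured 72 h at 21% O2. A CPRG β-Gal assay read against in-plate standard curves gave parasite number, and growth is stated relative to the screen mean, where all compounds = 100%, averaged across two screens.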

Row | Compound | parasite growth [%]
1 | CCCCCCC[n+]1ccc(-c2cc[n+](CCCCCCC)cc2)cc1 [DHBP dibromide] | 86.1 ± 44
2 | C1CCc2nnnn2CC1 [Pentylenetetrazole] | 110 ± 22
3 | CCCN(CCC)C1CCc2ccc(O)cc2C1 (stereo not drawn) [7-Hydroxy-DPAT hydrobromide] | 67.2 ± 33
4 | Cc1cccc(C(C)c2c[nH]cn2)c1C (stereo not drawn) [Medetomidine hydrochloride] | 24.7 ± 22
5 | CC(C)(Cc1c[nH]c2ccc(Cl)cc12)NCCOc1ccccc1OCC1CC1 | < 0
6 | Clc1ccc(N2CCN(Cc3c[nH]c4ncccc34)CC2)cc1 [L-745,870 trihydrochloride] | 72.9 ± 7.7
7 | Clc1ccc(C2=CCCC3CCC2N3)cn1 (stereo not drawn) [UB 165 fumarate] | 106 ± 11
8 | CCCN(CCC)C1Cc2cc(OC)c(OC)cc2C1 | 123 ± 7.5
